Experiments:
Settings in all cases: concentration: 1 μM, replicates: in singlicate; n = 1
[1] = tested on: SGK2
[2] = tested on: SGK3
[3] = tested on: SGK
[4] = tested on: SIK2
[5] = tested on: SIK
[6] = tested on: SLK
[7] = tested on: T1, SNARK
T1 construct: gene NUAK2

[8] = tested on: SNRK
[9] = tested on: SRC
[10] = tested on: SRMS
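Further: KINOMEscan kinase panel screen.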

Compound	%Inh [1]	%Inh [2]	%Inh [3]	%Inh [4]	%Inh [5]	%Inh [6]	%Inh [7]	%Inh [8]	%Inh [9]	%Inh [10]
Cc1c(Cn2c(C)nn3c(=O)cc(N4CCO[C@H](C)C4)nc23)cccc1C(F)(F)F [GSK2373690]	13%	0%	26%	0%	1%	18%	0%	0%	1%	0%
COc1cccc(C2=C(N(C)c3ccccc3)C(=O)NC2=O)c1 [SB-334865]	0%	3%	0%	0%	0%	13%	0%	0%	0%	0%
CN1C(=O)C(Nc2cc(Cl)c(O)c(Cl)c2)=C(c2ccc(Cl)cc2)C1=O [SB-404321]	0%	0%	0%	0%	0%	0%	0%	0%	0%	0%
O=c1cc(N2CCOCC2)nc2n(Cc3ccc(F)c(Cl)c3)ccn12 [GSK2297099]	0%	19%	0%	0%	0%	0%	20%	0%	0%	0%
COc1cc2ncn(-c3cc(OCc4ccncc4)c(C(N)=O)s3)c2cc1OC [GSK336313]	0%	3%	0%	0%	0%	43%	4%	0%	0%	0%
COc1cc(Nc2ccnc3ccc(C(F)(F)F)cc23)cc(OC)c1OC [GW577382]	0%	0%	10%	25%	31%	24%	0%	0%	36%	0%
O=C(NCCNc1ccnc(Nc2ccc(F)cc2)n1)Nc1ccc2c(c1)OCO2 [GSK1379882]	13%	7%	12%	0%	0%	0%	1%	0%	0%	0%
CCC(=O)c1c(-c2ccccc2)c2cc(Cl)ccc2c(=O)n1Cc1cc(S(C)(=O)=O)n(CCC(C)(C)O)n1	4%	0%	4%	7%	11%	21%	1%	27%	0%	0%
Cc1cc(Nc2nc(-c3cccc(C)n3)nc3ccccc23)ccn1 [GW872411]	0%	0%	0%	23%	0%	0%	0%	0%	0%	13%
COc1cc(OC)cc(-c2cc3cnc(N)nc3nc2NC(=O)NC(C)(C)C)c1	0%	17%	0%	0%	6%	0%	0%	1%	0%	0%
COc1ccc(-c2coc3ccc(-c4nnc(SCc5cccc(C#N)c5)o4)cc23)cc1	0%	21%	0%	0%	17%	18%	30%	18%	3%	0%
COc1cc2ncn(-c3cc(OCCCc4ccccc4)c(C(N)=O)s3)c2cc1OC [GSK205189]	0%	0%	0%	0%	2%	79%	0%	0%	0%	0%
Cc1ccc(-c2ccc3c(ccc4sc5c(c43)NC[C@@H](C)N=C5N(C)C)n2)cn1	0%	0%	0%	0%	3%	0%	0%	0%	0%	0%
Cl.NS(=O)(=O)c1cccc(Nc2cc(-c3ccc(F)cc3)n[nH]2)c1 [GW824645]	100%	0%	22%	3%	0%	0%	0%	0%	1%	31%
COC(=O)c1c(-c2ccccc2)c2cc(Br)ccc2c(=O)n1Cc1ccc(S(C)(=O)=O)cc1	21%	23%	14%	0%	22%	0%	20%	11%	8%	0%
Cc1nc(N(C)[C@H]2CN(C(=O)CC#N)CC[C@H]2C)c2cc[nH]c2n1	7%	0%	25%	0%	6%	1%	1%	0%	11%	2%
COc1ccc(-n2cnc3c(N)ncnc32)cc1 [SKF-97236]	6%	11%	0%	14%	0%	11%	24%	0%	0%	0%
O=C(Nc1n[nH]c2nc(-c3ccccc3)c(Br)cc12)C1CC1 [SB-708998]	0%	0%	5%	0%	5%	20%	4%	18%	4%	0%

Compound	%Inh [1]	%Inh [2]	%Inh [3]	%Inh [4]	%Inh [5]	%Inh [6]	%Inh [7]	%Inh [8]	%Inh [9]	%Inh [10]
CCn1c(-c2nonc2N)nc2ccccc21 [SB-693162/GW549034]	12%	62%	12%	0%	10%	20%	51%	40%	0%	0%
Nc1nc(N)c2nc(-c3ccccc3)[nH]c2n1 [SKF-12778]	18%	7%	15%	22%	17%	21%	19%	0%	19%	0%
FC(F)(F)c1ccc(-c2ncn(CCCN3CCOCC3)c2-c2ccncc2)cc1 [SB-217780]	25%	0%	5%	0%	0%	0%	0%	18%	0%	0%
Cc1cccc(-c2nc(Nc3ccc4c(cnn4C)c3)c3ccccc3n2)n1 [GW876731]	37%	3%	0%	0%	0%	2%	21%	0%	11%	0%
OCCCNc1nccc(-c2c(-c3cccc(C(F)(F)F)c3)nn3cc(C(F)(F)F)ccc23)n1 [GW630813]	0%	6%	0%	0%	0%	4%	0%	0%	0%	0%
O=C(Nc1n[nH]c2cc(-c3ccccc3F)ccc12)C1CC1 [SB-733371]	11%	12%	5%	5%	0%	1%	1%	0%	0%	14%
Cc1nn2c(=O)cc(N3CCOCC3)nc2n1Cc1cccc(Cl)c1Cl [GSK2342769]	0%	0%	0%	0%	0%	4%	0%	0%	4%	0%
Cc1nnc(-c2ccc(C)c(-c3ccc(C(=O)O)cc3)c2)o1 [GW608005]	0%	0%	0%	0%	0%	0%	5%	0%	0%	0%
C[C@@H]1CC[C@H](C(=O)NC2CCCCC2)CN1c1cc(-c2ccc3c(N)n[nH]c3c2)nc(N)n1 [GSK2291363]	0%	13%	0%	3%	29%	20%	31%	0%	3%	11%
CN1C(=O)C(Nc2ccccc2)=C(c2ccccc2)C1=O [SB-300079]	0%	11%	7%	7%	3%	0%	12%	0%	0%	21%
COc1cc2ncn(-c3cc(OCc4ccc(S(C)(=O)=O)cc4)c(C(N)=O)s3)c2cc1OC [GW869979]	24%	5%	40%	0%	0%	29%	15%	2%	11%	14%
O=C(Nc1ccc2c(c1)OCO2)NC1CCN(c2ccnc(NCc3ccc(F)cc3)n2)CC1 [GSK1379859]	0%	0%	0%	0%	0%	12%	0%	0%	17%	0%
O=C(NCc1cccs1)c1cc(C(=O)c2c(Cl)cccc2Cl)c[nH]1 [GW823670]	0%	0%	0%	4%	4%	9%	0%	0%	0%	15%
Cc1nnc(-c2ccc3ncn(-c4ccc(S(C)=O)cc4)c3c2)o1 (centres unmarked)	0%	0%	0%	13%	20%	14%	0%	0%	5%	0%
COc1ccc(Nc2nccc(N3CCC(NS(=O)(=O)c4ccc(NC(C)=O)cc4)C3)n2)cc1 (centres unmarked) [GSK1379729]	14%	0%	10%	18%	2%	18%	2%	9%	6%	0%
Nc1ncnc2c1ncn2-c1cccc2ccccc12 [SKF-97184]	21%	4%	35%	0%	0%	0%	0%	2%	8%	17%
Nc1n[nH]c2nnc(-c3ccccc3)c(-c3ccccc3)c12 [GW554060]	0%	1%	24%	0%	0%	24%	0%	0%	0%	0%
